Test results from PubChem BioAssay AID1159580 (chemical genetic matrix, 2015).
Among all 5,500 compounds or so, about 2,000 (36%) were called active. Not shown: some 18% with an inconclusive outcome. The list shows a part of the results. A number with no mark means an inactive call. Cut-off read from the data, not from the text of the source: active = normalized growth mostly below about 0.91 (no sharp cut-off); inconclusive = no clear call, values can overlap the other calls; inactive = mostly above about 0.92.

Experiment: chemical genetic growth profiling, strain panel (AID 1159580);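 note: tested at 20 µM; growth read once vehicle control cultures reached saturation at 30 °C; 1 = growth at the plate median or of vehicle wells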
Conditions: growth OD

Nc1ccc(N=Nc2ccccc2)c(N)n1
normalized growth (S. cerevisiae deletion strains, locus YJR075W, strain HOC1, stronger effect = lower value): 0.991 | normalized growth (S. cerevisiae deletion strains, locus YKL009W, strain mrt4, stronger effect = lower value): 0.933 | normalized growth (S. cerevisiae deletion strains, locus YKL068W, stronger effect = lower value): 1.02 | normalized growth (S. cerevisiae deletion strains, locus YKL085W, strain MDH1 (second series), stronger effect = lower value): 1.01 | normalized growth (S. cerevisiae deletion strains, locus YKL085W, strain MDH1, stronger effect = lower value): 1.01 | normalized growth (S. cerevisiae deletion strains, locus YKL160W, strain elf1, stronger effect = lower value): 0.772 (active) | normalized growth (S. cerevisiae deletion strains, locus YKL190W, strain CNB1, stronger effect = lower value): 1 | normalized growth (S. cerevisiae deletion strains, locus YKR001C, strain vps1, stronger effect = lower value): 0.885 (active) | normalized growth (S. cerevisiae deletion strains, locus YKR026C, strain gcn3, stronger effect = lower value): 0.969 | normalized growth (S. cerevisiae deletion strains, locus YKR091W, strain srl3, stronger effect = lower value): 0.959 | normalized growth (S. cerevisiae deletion strains, locus YLL001W, strain dnm1, stronger effect = lower value): 0.8 (active) | normalized growth (S. cerevisiae deletion strains, locus YLL026W, stronger effect = lower value): 0.825 (active) | normalized growth (S. cerevisiae deletion strains, locus YLL041C, strain sdh2, stronger effect = lower value): 0.896 (active) | normalized growth (S. cerevisiae deletion strains, locus YLR027C, strain aat2, stronger effect = lower value): 0.802 (active) | normalized growth (S. cerevisiae deletion strains, locus YLR039C, strain RIC1, stronger effect = lower value): 0.596 (active) | normalized growth (S. cerevisiae deletion strains, locus YLR058C, strain SHM2, stronger effect = lower value): 1 | normalized growth (S. cerevisiae deletion strains, locus YLR102C, strain apc9, stronger effect = lower value): 1.02 | normalized growth (S. cerevisiae deletion strains, locus YLR113W, strain HOG1, stronger effect = lower value): 0.997 | normalized growth (S. cerevisiae deletion strains, locus YLR221C, strain rsa3, stronger effect = lower value): 0.7 (active) | normalized growth (S. cerevisiae deletion strains, locus YLR258W, strain gsy2, stronger effect = lower value): 0.771 (active) | normalized growth (S. cerevisiae deletion strains, locus YLR262C, strain YPT6 (second series), stronger effect = lower value): 0.351 (active) | normalized growth (S. cerevisiae deletion strains, locus YLR262C, strain YPT6, stronger effect = lower value): 0.574 (active) | normalized growth (S. cerevisiae deletion strains, locus YLR268W, strain sec22, stronger effect = lower value): 0.982 | normalized growth (S. cerevisiae deletion strains, locus YLR320W, strain mms22, stronger effect = lower value): 0.429 (active) | normalized growth (S. cerevisiae deletion strains, locus YLR330W, strain CHS5, stronger effect = lower value): 0.992 | normalized growth (S. cerevisiae deletion strains, locus YLR342W, strain FKS1 (second series), stronger effect = lower value): 0.916 | normalized growth (S. cerevisiae deletion strains, locus YLR342W, strain FKS1, stronger effect = lower value): 0.861 (active) | normalized growth (S. cerevisiae deletion strains, locus YLR357W, strain rsc2, stronger effect = lower value): 1.04 | normalized growth (S. cerevisiae deletion strains, locus YLR370C, strain arc18, stronger effect = lower value): 0.946 | normalized growth (S. cerevisiae deletion strains, locus YLR371W, strain rom2, stronger effect = lower value): 1.03 | normalized growth (S. cerevisiae deletion strains, locus YLR384C, strain iki3, stronger effect = lower value): 0.972 | normalized growth (S. cerevisiae deletion strains, locus YLR418C, strain cdc73, stronger effect = lower value): 0.881 | normalized growth (S. cerevisiae deletion strains, locus YML016C, strain PPZ1, stronger effect = lower value): 0.987 | normalized growth (S. cerevisiae deletion strains, locus YML032C, strain rad52, stronger effect = lower value): 0.938 | normalized growth (S. cerevisiae deletion strains, locus YML120C, strain ndi1, stronger effect = lower value): 0.79 (active) | normalized growth (S. cerevisiae deletion strains, locus YML124C, strain tub3, stronger effect = lower value): 1.02 | normalized growth (S. cerevisiae deletion strains, locus YMR058W, strain fet3, stronger effect = lower value): 0.716 (active) | normalized growth (S. cerevisiae deletion strains, locus YMR078C, strain ctf18, stronger effect = lower value): 1.01 | normalized growth (S. cerevisiae deletion strains, locus YMR125W, strain sto1, stronger effect = lower value): 0.962 | normalized growth (S. cerevisiae deletion strains, locus YMR129W, stronger effect = lower value): 0.978 | normalized growth (S. cerevisiae deletion strains, locus YMR205C, strain PFK2, stronger effect = lower value): 0.568 (active) | normalized growth (S. cerevisiae deletion strains, locus YMR223W, strain ubp8, stronger effect = lower value): 0.92 | normalized growth (S. cerevisiae deletion strains, locus YMR231W, strain pep5, stronger effect = lower value): 0.971 | normalized growth (S. cerevisiae deletion strains, locus YMR263W, strain SAP30, stronger effect = lower value): 0.927 | normalized growth (S. cerevisiae deletion strains, locus YMR307W, strain GAS1, stronger effect = lower value): 1.21 | normalized growth (S. cerevisiae deletion strains, locus YNL067W, strain RPL9B, stronger effect = lower value): 0.922 | normalized growth (S. cerevisiae deletion strains, locus YNL071W, strain lat1, stronger effect = lower value): 0.261 (active) | normalized growth (S. cerevisiae deletion strains, locus YNL128W, strain TEP1, stronger effect = lower value): 0.966 | normalized growth (S. cerevisiae deletion strains, locus YNL153C, strain GIM3, stronger effect = lower value): 0.975 | normalized growth (S. cerevisiae deletion strains, locus YNL183C, strain NPR1, stronger effect = lower value): 0.934 | normalized growth (S. cerevisiae deletion strains, locus YNL209W, strain ssb2, stronger effect = lower value): 0.791 (active) | normalized growth (S. cerevisiae deletion strains, locus YNL233W, strain BNI4, stronger effect = lower value): 0.937 | normalized growth (S. cerevisiae deletion strains, locus YNL248C, strain rpa49, stronger effect = lower value): 0.814 (active) | normalized growth (S. cerevisiae deletion strains, locus YNL250W, strain rad50, stronger effect = lower value): 1.02 | normalized growth (S. cerevisiae deletion strains, locus YNL271C, strain bni1, stronger effect = lower value): 0.995 | normalized growth (S. cerevisiae deletion strains, locus YNL298W, strain CLA4, stronger effect = lower value): 0.928 | normalized growth (S. cerevisiae deletion strains, locus YNL307C, strain MCK1, stronger effect = lower value): 0.798 (active) | normalized growth (S. cerevisiae deletion strains, locus YNL322C, strain KRE1 (second series), stronger effect = lower value): 1.03 | normalized growth (S. cerevisiae deletion strains, locus YNL322C, strain KRE1, stronger effect = lower value): 1.01 | normalized growth (S. cerevisiae deletion strains, locus YNR049C, strain mso1, stronger effect = lower value): 0.965 | normalized growth (S. cerevisiae deletion strains, locus YNR052C, strain pop2, stronger effect = lower value): 0.936 | normalized growth (S. cerevisiae deletion strains, locus YOL006C, strain TOP1, stronger effect = lower value): 0.332 (active) | normalized growth (S. cerevisiae deletion strains, locus YOL012C, strain htz1): 1.24 | normalized growth (S. cerevisiae deletion strains, locus YOL147C, strain pex11, stronger effect = lower value): 0.982 | normalized growth (S. cerevisiae deletion strains, locus YOR001W, strain rrp6, stronger effect = lower value): 0.753 (active) | normalized growth (S. cerevisiae deletion strains, locus YOR061W, strain CKA2, stronger effect = lower value): 0.995 | normalized growth (S. cerevisiae deletion strains, locus YOR069W, strain VPS5, stronger effect = lower value): 0.998 | normalized growth (S. cerevisiae deletion strains, locus YOR070C, strain gyp1, stronger effect = lower value): 0.774 (active) | normalized growth (S. cerevisiae deletion strains, locus YOR080W, strain dia2, stronger effect = lower value): 0.967 | normalized growth (S. cerevisiae deletion strains, locus YOR083W, strain WHI5, stronger effect = lower value): 0.784 (active) | normalized growth (S. cerevisiae deletion strains, locus YOR106W, strain vam3, stronger effect = lower value): 0.563 (active) | normalized growth (S. cerevisiae deletion strains, locus YOR136W, strain idh2, stronger effect = lower value): 1.01 | normalized growth (S. cerevisiae deletion strains, locus YOR144C, strain elg1, stronger effect = lower value): 1.01 | normalized growth (S. cerevisiae deletion strains, locus YOR184W, strain ser1, stronger effect = lower value): 1.02 | normalized growth (S. cerevisiae deletion strains, locus YOR231W, strain MKK1, stronger effect = lower value): 0.942 | normalized growth (S. cerevisiae deletion strains, locus YOR265W, strain rbl2, stronger effect = lower value): 0.903 (active) | normalized growth (S. cerevisiae deletion strains, locus YOR270C, strain vph1, stronger effect = lower value): 0.243 (active) | normalized growth (S. cerevisiae deletion strains, locus YOR290C, strain snf2, stronger effect = lower value): 0.782 (active) | normalized growth (S. cerevisiae deletion strains, locus YOR316C, strain cot1, stronger effect = lower value): 1.02 | normalized growth (S. cerevisiae deletion strains, locus YPL051W, strain arl3, stronger effect = lower value): 0.554 (active) | normalized growth (S. cerevisiae deletion strains, locus YPL055C, strain LGE1, stronger effect = lower value): 0.934 | normalized growth (S. cerevisiae deletion strains, locus YPL078C, strain atp4, stronger effect = lower value): 0.741 (active) | normalized growth (S. cerevisiae deletion strains, locus YPL106C, strain sse1, stronger effect = lower value): 0.978 | normalized growth (S. cerevisiae deletion strains, locus YPL240C, strain hsp82, stronger effect = lower value): 0.849 (active) | normalized growth (S. cerevisiae deletion strains, locus YPL241C, strain CIN2, stronger effect = lower value): 0.998 | normalized growth (S. cerevisiae deletion strains, locus YPL256C, strain CLN2, stronger effect = lower value): 0.962 | normalized growth (S. cerevisiae deletion strains, locus YPR119W, strain clb2, stronger effect = lower value): 1.02 | normalized growth (S. cerevisiae deletion strains, locus YPR141C, strain kar3, stronger effect = lower value): 1.04 | normalized growth (S. cerevisiae deletion strains, locus YPR163C, strain tif3, stronger effect = lower value): 0.952 | normalized growth (S. cerevisiae deletion strains, locus YPR167C, strain met16, stronger effect = lower value): 1.02 | normalized growth (S. cerevisiae deletion strains, strain wtn01, stronger effect = lower value): 0.964 | normalized growth (S. cerevisiae strains, strain wild type, stronger effect = lower value): 0.987
